Measured values published in PubChem BioAssay (NCI).
This is part of a sample that, as a whole, favours compounds with a hit. Of some 79,000 tested, about 15% had one in any assay. Calls of active or inactive are those of the source. Cut-off read from the data, not from the text of the source: active = growth inhibition above about 70%; inactive = the rest.

Tests used:
[1] = NCI Yeast Anticancer Drug Screen. Data for the wt2 strain (AID 169);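 note: 0% = growth of vehicle-treated yeast cultures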; settings: S. cerevisiae wt2 strain growth inhibition, active compounds read high
Summary of the method: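 Against vehicle-treated controls, the growth of yeast exposed to each compound was compared, and the inhibition was recorded.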

[2] = NCI Yeast Anticancer Drug Screen. Data for the mlh1 strain (AID 171);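 note: 0% = growth of vehicle-treated control cultures of the same strain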; settings: S. cerevisiae mlh1 strain growth inhibition, active compounds read high
Summary of the method: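 Measured: yeast growth. Reference: vehicle-treated controls. Organism: strain with a defined alteration affecting DNA damage repair or cell cycle control, treated with compound.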

[3] = NCI Yeast Anticancer Drug Screen. Data for the sgs1 strain (AID 173);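 note: 0% = growth of vehicle-only control cultures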; settings: S. cerevisiae sgs1 mutant, active compounds read high
Summary of the method: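 Each compound was added to cultures of the altered yeast strain. Growth was recorded, and inhibition was derived by comparison with vehicle controls.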

[4] = NCI Yeast Anticancer Drug Screen. Data for the mlh1 rad18 strain (AID 175); settings: S. cerevisiae mlh1 rad18 strain growth inhibition, active compounds read high
Summary of the method: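 Genetically defined yeast (DNA repair-deficient) exposed to compounds; growth inhibition determined relative to vehicle.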

[5] = NCI Yeast Anticancer Drug Screen. Data for the rad18 strain (AID 177); settings: S. cerevisiae rad18 mutant growth inhibition, active compounds read high
Summary of the method: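 Vehicle-treated cultures served as the baseline for scoring compound-induced growth inhibition in DNA-repair-mutant yeast.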

[6] = NCI Yeast Anticancer Drug Screen. Data for the rad52 strain (AID 147);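 note: 0% = growth of vehicle-treated control cultures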; settings: S. cerevisiae rad52 mutant growth inhibition, active compounds read high
Summary of the method: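 The repair-mutant yeast strain was incubated with compounds, then growth was read and inhibition derived relative to vehicle.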

[7] = NCI Yeast Anticancer Drug Screen. Data for the wt1 strain (AID 149);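 note: 0% = growth of vehicle-treated wt1 cultures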; settings: S. cerevisiae wt1 strain (SPY 50644) growth inhibition, active compounds read high
Summary of the method: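 wt1 strain grown with compound or vehicle; inhibition taken from the growth difference.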

[8] = NCI Yeast Anticancer Drug Screen. Data for the rad50EPP+ strain (AID 151);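 note: 0% = growth of vehicle-treated control cultures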; settings: S. cerevisiae rad50 mutant strain, active compounds read high
Summary of the method: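 Vehicle-normalised growth inhibition; rad50EPP+ yeast strain, altered in DNA damage repair, compound-treated.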

[9] = NCI Yeast Anticancer Drug Screen. Data for the mgt1 strain (AID 153); settings: S. cerevisiae mgt1 mutant growth inhibition, active compounds read high
Summary of the method: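 Vehicle-normalized growth inhibition is determined in mgt1 yeast, a strain selected for a defined alteration in DNA repair or cell cycle control.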

[10] = NCI Yeast Anticancer Drug Screen. Data for the rad50 strain (AID 155);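 note: 0% = growth of vehicle-only cultures of the same strain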; settings: S. cerevisiae rad50 strain growth inhibition, active compounds read high
Summary of the method: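 DNA repair mutant yeast, compound exposure, growth read-out; inhibition is taken relative to vehicle.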

[11] = NCI Yeast Anticancer Drug Screen. Data for the mec2-1 strain (AID 157); settings: S. cerevisiae mec2-1 strain, active compounds read high
Summary of the method: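 Mutant yeast (mec2-1) grown with compound; growth inhibition relative to vehicle control reported.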

[12] = NCI Yeast Anticancer Drug Screen. Data for the rad14 strain (AID 159);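 note: 0% = growth of vehicle-treated control cultures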; settings: S. cerevisiae rad14 strain growth inhibition, active compounds read high
Summary of the method: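 DNA repair-defective yeast, compound-exposed; % growth inhibition derived by comparison with vehicle-treated controls.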

[13] = NCI Yeast Anticancer Drug Screen. Data for the sgs1 mgt1 strain (AID 161);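 note: 0% = growth of cultures given vehicle only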; settings: S. cerevisiae sgs1 mgt1 strain, active compounds read high
Summary of the method: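 Yeast cells carrying a defined DNA-repair defect were exposed to test compounds. Growth inhibition was measured relative to vehicle-treated controls.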

[14] = NCI Yeast Anticancer Drug Screen. Data for the CLN2oe strain (AID 163);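 note: 0% = growth of vehicle-only control cultures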; settings: S. cerevisiae CLN2oe strain, active compounds read high
Summary of the method: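 Compounds are applied to yeast harbouring a defined cell-cycle control change; reduced growth compared with vehicle-treated controls gives the value.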

[15] = NCI Yeast Anticancer Drug Screen. Data for the cln2 rad14 strain (AID 165);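 note: 0% = growth equal to vehicle treated cultures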; settings: S. cerevisiae cln2 rad14 strain, active compounds read high
Summary of the method: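 Readout is yeast growth inhibition versus vehicle-treated controls, using a strain with cln2 and rad14 alterations exposed to compound.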

[16] = NCI Yeast Anticancer Drug Screen. Data for the bub3 strain (AID 167); settings: S. cerevisiae bub3 mutant strain, active compounds read high
Summary of the method: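 In this screen, a yeast mutant lacking normal mitotic checkpoint function is challenged with compound. Relative growth versus vehicle gives the inhibition value.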

[17] = at 5.0 µM (retest, dose inferred, filed as 0.5)
[18] = at 50.0 µM (retest, dose inferred, filed as 5.0)

Measured: growth inhibition

CCNCC(=O)O[C@]1(CC)C(=O)OCc2c1cc1n(c2=O)Cc2cc3ccccc3nc2-1
active: [1]; at 100.0 µM 76%
inactive: [1]; at 1.2 µM -29% | [1]; at 3.7 µM -32% | [1]; at 11.0 µM -19% | [1]; at 33.0 µM 25% | [2]; at 1.2 µM 13% | [2]; at 3.7 µM 6% | [2]; at 11.0 µM -2% | [2]; at 33.0 µM -13% | [2]; at 100.0 µM -21% | [3]; at 1.2 µM 9% | [3]; at 3.7 µM 15% | [3]; at 11.0 µM 13% | [3]; at 33.0 µM 5% | [3]; at 100.0 µM -21% | [4]; [17] 16% | [4]; [18] 47% | [4]; at 50.0 µM 47.4% | [5]; at 1.2 µM 25% | [5]; at 3.7 µM 27% | [5]; at 11.0 µM 21% | [5]; at 33.0 µM 22% | [5]; at 100.0 µM 13%

O=C(/C=C(\c1ccccc1)N1CC1)c1ccccc1
active: [6]; at 100.0 µM 97% | [7]; at 100.0 µM 84% | [8]; at 33.0 µM 72% | [8]; at 100.0 µM 86% | [9]; at 100.0 µM 93% | [10]; [18] 86% | [10]; at 100.0 µM 98% | [11]; at 100.0 µM 97% | [12]; at 100.0 µM 99% | [14]; at 100.0 µM 84% | [16]; at 100.0 µM 93% | [1]; at 100.0 µM 93% | [2]; at 100.0 µM 98% | [3]; at 100.0 µM 97% | [4]; [18] 73%
inactive: [6]; at 1.2 µM -5% | [6]; at 3.7 µM -10% | [6]; at 11.0 µM -2% | [6]; at 33.0 µM 8% | [7]; at 1.2 µM -5% | [7]; at 3.7 µM -4% | [7]; at 11.0 µM -5% | [7]; at 33.0 µM 0% | [8]; at 1.2 µM 2% | [8]; at 3.7 µM 17% | [8]; at 11.0 µM 50% | [9]; at 1.2 µM -2% | [9]; at 3.7 µM -4% | [9]; at 11.0 µM -4% | [9]; at 33.0 µM 19% | [10]; at 1.2 µM -13% | [10]; at 3.7 µM -7% | [10]; [17] -140% | [10]; at 11.0 µM 8% | [10]; at 33.0 µM 33% | [10]; at 50.0 µM 62.5% | [11]; at 1.2 µM 2% | [11]; at 3.7 µM 1% | [11]; [17] -46% | [11]; at 11.0 µM 12% | [11]; at 33.0 µM -1% | [11]; [18] 28% | [11]; at 50.0 µM 59.8% | [12]; at 1.2 µM -4% | [12]; at 3.7 µM -1% | [12]; at 11.0 µM 3% | [12]; at 33.0 µM 40% | [13]; [17] -58% | [13]; [18] 47% | [13]; at 50.0 µM 17.2% | [14]; at 1.2 µM 4% | [14]; at 3.7 µM 1% | [14]; at 11.0 µM 0% | [14]; at 33.0 µM 0% | [15]; [17] -63% | [15]; [18] 12% | [15]; at 50.0 µM 0.55% | [16]; at 1.2 µM -7% | [16]; at 3.7 µM 0% | [16]; [17] -62% | [16]; at 11.0 µM 8% | [16]; at 33.0 µM 21% | [16]; [18] 54% | [16]; at 50.0 µM 63.9% | [1]; at 1.2 µM 0% | [1]; at 3.7 µM 0% | [1]; at 11.0 µM 1% | [1]; at 33.0 µM 3% | [2]; at 1.2 µM 7% | [2]; at 3.7 µM -3% | [2]; at 11.0 µM -5% | [2]; at 33.0 µM 6% | [3]; at 1.2 µM 1% | [3]; at 3.7 µM 2% | [3]; at 11.0 µM 3% | [3]; at 33.0 µM 31% | [4]; [17] -139% | [4]; at 50.0 µM 67.5%

COc1cc(C2c3cc4c(cc3[C@@H](Nc3ccc(N)cc3)C3COC(=O)[C@H]23)OCO4)cc(OC)c1O (some centres undefined)
active: [6]; at 1.2 µM 92% | [6]; at 3.7 µM 92% | [6]; at 11.0 µM 95% | [6]; at 33.0 µM 92% | [6]; at 100.0 µM 87% | [7]; at 11.0 µM 95% | [7]; at 33.0 µM 94% | [7]; at 100.0 µM 88% | [8]; at 33.0 µM 85% | [8]; at 100.0 µM 89% | [9]; at 11.0 µM 94% | [9]; at 33.0 µM 95% | [9]; at 100.0 µM 90% | [10]; at 1.2 µM 91% | [10]; at 3.7 µM 95% | [10]; [17] 92% | [10]; at 11.0 µM 95% | [10]; at 33.0 µM 94% | [10]; [18] 95% | [10]; at 50.0 µM 82.8% | [10]; at 100.0 µM 88% | [11]; at 3.7 µM 89% | [11]; [17] 70% | [11]; at 11.0 µM 95% | [11]; at 33.0 µM 93% | [11]; [18] 96% | [11]; at 50.0 µM 90% | [11]; at 100.0 µM 88% | [12]; at 3.7 µM 71% | [12]; at 11.0 µM 95% | [12]; at 100.0 µM 92% | [13]; [18] 94% | [13]; at 50.0 µM 85.3% | [14]; at 11.0 µM 92% | [14]; at 100.0 µM 88% | [15]; [18] 90% | [15]; at 50.0 µM 85.9% | [16]; at 11.0 µM 92% | [16]; at 33.0 µM 85% | [16]; [18] 93% | [16]; at 50.0 µM 84.8% | [16]; at 100.0 µM 85% | [1]; at 11.0 µM 92% | [1]; at 33.0 µM 94% | [1]; at 100.0 µM 93% | [2]; at 3.7 µM 74% | [2]; at 11.0 µM 93% | [2]; at 33.0 µM 93% | [2]; at 100.0 µM 90% | [3]; at 3.7 µM 77% | [3]; at 11.0 µM 92% | [3]; at 33.0 µM 94% | [3]; at 100.0 µM 88% | [4]; [17] 70% | [4]; [18] 94% | [4]; at 50.0 µM 85.9% | [5]; at 3.7 µM 72% | [5]; at 11.0 µM 93% | [5]; at 33.0 µM 93% | [5]; at 100.0 µM 85%
inactive: [7]; at 1.2 µM -35% | [7]; at 3.7 µM 64% | [8]; at 1.2 µM -2% | [8]; at 3.7 µM 12% | [8]; at 11.0 µM 63% | [9]; at 1.2 µM -16% | [9]; at 3.7 µM 66% | [11]; at 1.2 µM 14% | [12]; at 1.2 µM 2% | [12]; at 33.0 µM 37% | [13]; [17] 18% | [14]; at 1.2 µM 0% | [14]; at 3.7 µM 62% | [14]; at 33.0 µM 41% | [15]; [17] 20% | [16]; at 1.2 µM -33% | [16]; at 3.7 µM 55% | [16]; [17] 22% | [1]; at 1.2 µM -1% | [1]; at 3.7 µM 42% | [2]; at 1.2 µM -4% | [3]; at 1.2 µM 16% | [5]; at 1.2 µM -11%
